In PubChem BioAssay AID1159580 (chemical genetic matrix, 2015):
Several values for one entry are separate records, joined by “and”; a condition that tells them apart may be missing. Equal entries are not always repeated. In all, about 5,500 compounds went through this assay and about 2,000 (36%) were called active. About 18% were inconclusive and are not listed. No stated cut-off is given here; in the data, active means normalized growth mostly below about 0.91 (no sharp cut-off); inconclusive means no clear call, values can overlap the other calls; inactive means mostly above about 0.92. The list shows a part of the results.

Assay: chemical genetic growth profiling, strain panel (AID 1159580);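 further: tested at 20 µM; growth read once vehicle control cultures reached saturation at 30 °C; 1 = growth at the plate median or of vehicle wells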
Conditions: growth OD

Measured: normalized growth

CCC1(C)CC(=O)NC1=O (stereo unspecified)
inactive: S. cerevisiae deletion strains, locus YJR075W, strain HOC1, stronger effect = lower value 1.01 | S. cerevisiae deletion strains, locus YKL009W, strain mrt4, stronger effect = lower value 1.03 | S. cerevisiae deletion strains, locus YKL068W, stronger effect = lower value 1.01 | S. cerevisiae deletion strains, locus YKL085W, strain MDH1 (second series), stronger effect = lower value 1.01 | S. cerevisiae deletion strains, locus YKL085W, strain MDH1, stronger effect = lower value 1.01 | S. cerevisiae deletion strains, locus YKL160W, strain elf1, stronger effect = lower value 0.992 | S. cerevisiae deletion strains, locus YKL190W, strain CNB1, stronger effect = lower value 1.02 | S. cerevisiae deletion strains, locus YKR001C, strain vps1, stronger effect = lower value 1.01 | S. cerevisiae deletion strains, locus YKR026C, strain gcn3, stronger effect = lower value 0.979 | S. cerevisiae deletion strains, locus YKR091W, strain srl3, stronger effect = lower value 0.972 | S. cerevisiae deletion strains, locus YLL001W, strain dnm1, stronger effect = lower value 0.967 | S. cerevisiae deletion strains, locus YLL026W, stronger effect = lower value 0.98 | S. cerevisiae deletion strains, locus YLL041C, strain sdh2, stronger effect = lower value 0.995 | S. cerevisiae deletion strains, locus YLR027C, strain aat2, stronger effect = lower value 0.975 | S. cerevisiae deletion strains, locus YLR039C, strain RIC1, stronger effect = lower value 1.03 | S. cerevisiae deletion strains, locus YLR058C, strain SHM2, stronger effect = lower value 1.02 | S. cerevisiae deletion strains, locus YLR102C, strain apc9, stronger effect = lower value 1.01 | S. cerevisiae deletion strains, locus YLR113W, strain HOG1, stronger effect = lower value 0.966 | S. cerevisiae deletion strains, locus YLR221C, strain rsa3, stronger effect = lower value 0.987 | S. cerevisiae deletion strains, locus YLR258W, strain gsy2, stronger effect = lower value 0.968 | S. cerevisiae deletion strains, locus YLR262C, strain YPT6 (second series), stronger effect = lower value 0.977 | S. cerevisiae deletion strains, locus YLR262C, strain YPT6, stronger effect = lower value 1.04 | S. cerevisiae deletion strains, locus YLR268W, strain sec22, stronger effect = lower value 1.02 | S. cerevisiae deletion strains, locus YLR320W, strain mms22, stronger effect = lower value 0.978 | S. cerevisiae deletion strains, locus YLR330W, strain CHS5, stronger effect = lower value 1.01 | S. cerevisiae deletion strains, locus YLR342W, strain FKS1 (second series), stronger effect = lower value 1.02 | S. cerevisiae deletion strains, locus YLR342W, strain FKS1, stronger effect = lower value 0.988 | S. cerevisiae deletion strains, locus YLR357W, strain rsc2, stronger effect = lower value 0.965 | S. cerevisiae deletion strains, locus YLR370C, strain arc18, stronger effect = lower value 0.981 | S. cerevisiae deletion strains, locus YLR371W, strain rom2, stronger effect = lower value 1.02 | S. cerevisiae deletion strains, locus YLR384C, strain iki3, stronger effect = lower value 0.969 | S. cerevisiae deletion strains, locus YLR418C, strain cdc73, stronger effect = lower value 1.02 | S. cerevisiae deletion strains, locus YML016C, strain PPZ1, stronger effect = lower value 1.01 | S. cerevisiae deletion strains, locus YML032C, strain rad52, stronger effect = lower value 1.01 | S. cerevisiae deletion strains, locus YML120C, strain ndi1, stronger effect = lower value 0.977 | S. cerevisiae deletion strains, locus YML124C, strain tub3, stronger effect = lower value 1.02 | S. cerevisiae deletion strains, locus YMR058W, strain fet3, stronger effect = lower value 0.969 | S. cerevisiae deletion strains, locus YMR078C, strain ctf18, stronger effect = lower value 1.02 | S. cerevisiae deletion strains, locus YMR125W, strain sto1, stronger effect = lower value 0.97 | S. cerevisiae deletion strains, locus YMR129W, stronger effect = lower value 0.979 | S. cerevisiae deletion strains, locus YMR205C, strain PFK2, stronger effect = lower value 0.992 | S. cerevisiae deletion strains, locus YMR223W, strain ubp8, stronger effect = lower value 1.02 | S. cerevisiae deletion strains, locus YMR231W, strain pep5, stronger effect = lower value 0.983 | S. cerevisiae deletion strains, locus YMR263W, strain SAP30, stronger effect = lower value 1.01 | S. cerevisiae deletion strains, locus YMR307W, strain GAS1, stronger effect = lower value 1.04 | S. cerevisiae deletion strains, locus YNL067W, strain RPL9B, stronger effect = lower value 1.01 | S. cerevisiae deletion strains, locus YNL071W, strain lat1, stronger effect = lower value 0.96 | S. cerevisiae deletion strains, locus YNL128W, strain TEP1, stronger effect = lower value 1.04 | S. cerevisiae deletion strains, locus YNL153C, strain GIM3, stronger effect = lower value 1.01 | S. cerevisiae deletion strains, locus YNL175C, strain NOP13, stronger effect = lower value 0.993 | S. cerevisiae deletion strains, locus YNL183C, strain NPR1, stronger effect = lower value 0.906 | S. cerevisiae deletion strains, locus YNL197C, strain WHI3, stronger effect = lower value 0.999 | S. cerevisiae deletion strains, locus YNL209W, strain ssb2, stronger effect = lower value 0.969 | S. cerevisiae deletion strains, locus YNL224C, strain SQS1, stronger effect = lower value 0.975 | S. cerevisiae deletion strains, locus YNL233W, strain BNI4, stronger effect = lower value 1 | S. cerevisiae deletion strains, locus YNL248C, strain rpa49, stronger effect = lower value 0.993 | S. cerevisiae deletion strains, locus YNL250W, strain rad50, stronger effect = lower value 1.01 | S. cerevisiae deletion strains, locus YNL271C, strain bni1, stronger effect = lower value 1.03 | S. cerevisiae deletion strains, locus YNL298W, strain CLA4, stronger effect = lower value 1.02 | S. cerevisiae deletion strains, locus YNL307C, strain MCK1, stronger effect = lower value 1.02 | S. cerevisiae deletion strains, locus YNL322C, strain KRE1 (second series), stronger effect = lower value 0.982 | S. cerevisiae deletion strains, locus YNL322C, strain KRE1, stronger effect = lower value 1.01 and 1.02 | S. cerevisiae deletion strains, locus YNR049C, strain mso1, stronger effect = lower value 0.969 | S. cerevisiae deletion strains, locus YNR052C, strain pop2, stronger effect = lower value 1.02 | S. cerevisiae deletion strains, locus YOL006C, strain TOP1, stronger effect = lower value 0.992 | S. cerevisiae deletion strains, locus YOL012C, strain htz1 0.885 | S. cerevisiae deletion strains, locus YOL147C, strain pex11, stronger effect = lower value 1.01 | S. cerevisiae deletion strains, locus YOR001W, strain rrp6, stronger effect = lower value 0.98 | S. cerevisiae deletion strains, locus YOR061W, strain CKA2, stronger effect = lower value 1.01 | S. cerevisiae deletion strains, locus YOR069W, strain VPS5, stronger effect = lower value 1.01 | S. cerevisiae deletion strains, locus YOR070C, strain gyp1, stronger effect = lower value 1.01 | S. cerevisiae deletion strains, locus YOR080W, strain dia2, stronger effect = lower value 0.976 | S. cerevisiae deletion strains, locus YOR083W, strain WHI5 (second series), stronger effect = lower value 1 | S. cerevisiae deletion strains, locus YOR083W, strain WHI5, stronger effect = lower value 0.976 | S. cerevisiae deletion strains, locus YOR106W, strain vam3, stronger effect = lower value 0.959 | S. cerevisiae deletion strains, locus YOR136W, strain idh2, stronger effect = lower value 1.02 | S. cerevisiae deletion strains, locus YOR144C, strain elg1, stronger effect = lower value 1.01 | S. cerevisiae deletion strains, locus YOR184W, strain ser1, stronger effect = lower value 1.01 | S. cerevisiae deletion strains, locus YOR231W, strain MKK1, stronger effect = lower value 0.977 | S. cerevisiae deletion strains, locus YOR265W, strain rbl2, stronger effect = lower value 0.978 | S. cerevisiae deletion strains, locus YOR270C, strain vph1, stronger effect = lower value 0.984 | S. cerevisiae deletion strains, locus YOR290C, strain snf2, stronger effect = lower value 0.963 | S. cerevisiae deletion strains, locus YOR316C, strain cot1, stronger effect = lower value 1.02 | S. cerevisiae deletion strains, locus YPL051W, strain arl3, stronger effect = lower value 0.987 | S. cerevisiae deletion strains, locus YPL055C, strain LGE1, stronger effect = lower value 0.988 and 1.06 | S. cerevisiae deletion strains, locus YPL078C, strain atp4, stronger effect = lower value 0.97 | S. cerevisiae deletion strains, locus YPL106C, strain sse1, stronger effect = lower value 1.01 | S. cerevisiae deletion strains, locus YPL240C, strain hsp82, stronger effect = lower value 0.973 | S. cerevisiae deletion strains, locus YPL241C, strain CIN2, stronger effect = lower value 1.01 | S. cerevisiae deletion strains, locus YPL256C, strain CLN2, stronger effect = lower value 0.956 | S. cerevisiae deletion strains, locus YPR119W, strain clb2, stronger effect = lower value 1.01 | S. cerevisiae deletion strains, locus YPR141C, strain kar3, stronger effect = lower value 1.02 | S. cerevisiae deletion strains, locus YPR163C, strain tif3, stronger effect = lower value 1.02 | S. cerevisiae deletion strains, locus YPR167C, strain met16, stronger effect = lower value 1.02 | S. cerevisiae deletion strains, strain wtn01, stronger effect = lower value 1.02 | S. cerevisiae strains, strain wild type, stronger effect = lower value 1.01
